Experimental data published in PubChem BioAssay AID1851 (National Center for Advancing Translational Sciences (NCATS), 2009).
The whole screen tested about 16,000 compounds, of which about 2,600 (16%) were called active. Another 20% or so got no clear call; they are omitted. Calls come from the whole dose curve; as a rule, active = well fitted curve in the direction sought with a large enough effect; inconclusive = small, poorly fitted or top-dose-only effect, or effect the other way; inactive = no such curve, though single readings can be large or run the other way. Not all results are given here. The source holds several records for some structures; these can differ, active in one and inactive in another.

Each molecule was assayed against Cytochrome P450 2D6 (Homo sapiens) (UniProt P10635) (assay: Cytochrome panel assay with activity outcomes). Conditions: recombinant CYP, pro-luciferin dealkylation, luminescence, p450-cyp2d6; series mostly up to 57.1 µM; activity, negative = inhibition: at the top concentration.
% is set by controls: 0 for no effect and ±100 for the full control effect.

Cytochrome P450 2D6 (Homo sapiens), sequence (P10635 whole entry, looked up): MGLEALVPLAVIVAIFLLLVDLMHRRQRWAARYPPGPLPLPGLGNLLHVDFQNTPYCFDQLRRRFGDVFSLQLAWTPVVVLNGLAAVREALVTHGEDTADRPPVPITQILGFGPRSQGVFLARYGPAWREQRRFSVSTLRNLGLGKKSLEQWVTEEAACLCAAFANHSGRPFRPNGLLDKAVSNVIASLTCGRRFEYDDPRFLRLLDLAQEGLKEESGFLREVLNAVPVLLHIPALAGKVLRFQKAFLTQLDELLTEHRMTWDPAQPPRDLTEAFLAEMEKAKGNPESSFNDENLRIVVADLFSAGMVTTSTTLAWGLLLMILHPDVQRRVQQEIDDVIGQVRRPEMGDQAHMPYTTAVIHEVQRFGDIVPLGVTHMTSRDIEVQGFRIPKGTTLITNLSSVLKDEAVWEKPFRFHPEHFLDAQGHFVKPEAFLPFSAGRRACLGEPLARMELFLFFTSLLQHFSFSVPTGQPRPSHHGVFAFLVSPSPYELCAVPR

activity, negative = inhibition, inactive:
CC(=O)Nc1cccc(C(=O)OCc2ccc(C(=O)Oc3ccc(Cl)cc3)cc2)c1 -14%
CNC(=S)NNC(=O)c1sccc1OCc1ccc(C)cc1 -4.42%
CCCC[C@@H]1C[C@H]1C(NC(=O)c1ccccc1)c1ccccc1 (some centres not stated) -3.89%
CN1CCC2(CC1)CCN(S(=O)(=O)c1ccccc1)CC2 2.59%
CN1CC[C@@]2(CCCN(C(=O)c3cccn3C)C2)C1 -2.76%
NCCCC(=O)O -8.46%
Cc1cccn2c(/C=N/OCc3cccc(F)c3)c(-c3ccc(Cl)cc3)nc12 -23.8%
O=C(O)c1cc2c(o1)CCC/C2=N\O 9.97%
Cc1nc2ncnn2c(C)c1CCC(=O)NCc1ccco1 -13%
COC(=O)CSc1nnc(-c2ccccc2OC)n1-c1ccc(C)cc1 15.1%
N#CC(C#N)=C(N)/C(C#N)=C/c1ccc(O)cc1 -1.02%
COc1ccc(-c2nc3cnc(OC)nc3n(CCc3ccccc3)c2=O)cc1 2.49%
CCC(CC)c1nnc(NC(=O)COc2ccc3c(C)cc(=O)oc3c2)s1 -16.1%
CS(=O)(=O)N1CCC2(CCCN(C(=O)Nc3cccc(F)c3)C2)CC1 -4.34%
COC(=O)c1cnn(C(=O)c2cc(OC)ccc2Br)c1N 2.31%
Nc1nonc1-n1nncc1-c1ccccc1 -15.6%
CCOC(=O)c1c(C)[nH]c2ccc3c(c12)CN1CCc2cc(OC)ccc2[C@@H]1O3 5.97%
CN(C)c1ncc2nc(-c3ccc(Cl)cc3)c(=O)n(C)c2n1 -2.59%
Cn1c(=O)c2[nH]c(CCCCc3nc4c([nH]3)c(=O)n(C)c(=S)n4C)nc2n(C)c1=S -8.04% [at 11.4 µM]
Cc1cc(=O)[nH]c2ccccc12 0.998%
Oc1ccccc1C(Sc1nc2ccccc2s1)Sc1nc2ccccc2s1 -20.9% [at 11.4 µM]
COc1ccc(CCNC[C@H](O)c2ccc(O)cc2)cc1OC 0.765%
O=C(O)C[C@H](Cc1ccc2c(c1)OCO2)C(=O)O -3.42% [at 11.4 µM]
Cc1noc(C)c1-c1nc(Nc2ccc(F)cc2)c2ccccc2n1 -9.98%
COc1cc(C(=O)Oc2ccccc2/C=N/NC(=O)c2ccc(C)cc2)cc(OC)c1OC 38%
CS(=O)(=O)N1CCC2(CCCN(C(=O)Nc3cccc(C#N)c3)C2)CC1 -4%
COCCn1c(=O)c(-c2cccs2)nc2cnc(Oc3ccc(OC)cc3)nc21 -3.23%
CC(=O)NNc1cccc(Cl)n1 -5.21%
C[C@H](N)CCCC(C)(C)O 2.07% [at 25.6 µM]
Brc1ccc(-c2nnc(-c3ccccc3)c(N3CCSCC3)n2)cc1 -7.56%
O=C(O)/C=C/C(=O)Nc1ccc(F)cc1F 22.9%
O=C(Nc1cc(Sc2ccccn2)cc([N+](=O)[O-])c1)c1ccc([N+](=O)[O-])cc1 -16.7%
O=C1C=C[C@@H](O)[C@H]2[C@@H]3C(=O)N(c4cccc(Oc5ccccc5)c4)C(=O)[C@@H]3CC[C@H]12 -0.0224% [at 11.4 µM]
ON(CCc1ccccn1)Cc1ccccc1 -0.364% [at 11.4 µM]
CCCC1S/C(=N/N=C/c2ccc(OC)cc2)N(Cc2ccc(OC)cc2)C1=O (configuration not stated) -23%
Cc1cc(NC(=O)CSc2n[nH]c(-c3cccs3)n2)no1 -3.95%
CCOC(=O)c1nnn(-c2nonc2N)c1-c1ccccc1 5.69%
N#Cc1c(-c2ccccc2)cc(-c2ccccc2)nc1SCc1nnc(-c2ccccc2)o1 27.3%
Cc1cc(N)n(-c2ccccc2)n1 9.11%
CCOC(=O)C(C)Sc1nnc(CNC(=O)c2ccc(OC)cc2)n1C1CCCCC1 (configuration not stated) -5.97%
COCCNC(=O)/C(C#N)=C/c1ccc(-c2ccc(OC)cc2[N+](=O)[O-])o1 17.4%
Cc1ncc([N+](=O)[O-])n1CC(=O)NCc1ccccc1 5.23%
CCN1CCN(CCCNC(=O)C(NC(=O)C2CCC(C)CC2)C(C)C)CC1 (configuration not stated) 2.19%
CS(=O)(=O)c1ccc(/C=N\NC(N)=S)cc1 9.53% [at 11.4 µM]
CN1CCN(c2ncnc3ccc(-c4cccc(NS(C)(=O)=O)c4)cc23)CC1 3.66%
O=C(O)c1ccccc1-c1ccc(/C=c2\sc3nc4cc(Br)cnc4n3c2=O)o1 -8.16%
O=C(c1ccco1)N1CCN(c2cc(=O)n(C3CCCCC3)c(=O)[nH]2)CC1 -9.63%
O=C(O)CS(=O)c1ccc2c3c(cccc13)C(=O)c1ccccc1-2 (configuration not stated) 21.8% [at 11.4 µM]
Cc1cc(C)n(-c2nc(NC(C)C)nc(NC(C)C)n2)n1 1.57%
CCN(CC)C(=O)CCNS(=O)(=O)c1ccc(C)cc1 23.4%
COC(=O)C/C=C\[C@@H](C)[C@@H](/C=N\O[C@@H](C)c1cn([C@H]2COC[C@H]2O)nn1)NS(=O)(=O)c1ccc(C)cc1 5.15% [at 11.4 µM]
O=C(OCn1ncc(Cl)c(Cl)c1=O)c1cccc(C(F)(F)F)c1 -11.7%
CC(=O)C1=NOC(CNC(=O)c2c(-c3ccccc3Cl)noc2C)C1 (configuration not stated) -4.95%
CC(=O)N1CCC2(CC1)CN(c1ccccc1)C2 3.1%
O=C(CCCc1ccccn1)c1ccccc1 -16.5% [at 11.4 µM]
Cc1ccc(CS(=O)(=O)CCC(=O)NCCCN2CCCC2)cc1 -24.2%
O=C(O)[C@@H]1[C@@H]2C[C@@H]3[C@@H](OC(=O)[C@@H]31)[C@H]2Br 0.593% [at 11.4 µM]
Nc1cc(Cl)nc(N/N=C/c2ccccc2[N+](=O)[O-])n1 0.464%
Cc1ccc(C(=O)/C=C2\NCC(C)NC2=O)cc1 (configuration not stated) -5.26%
O=C1[C@H]2CCn3c(=O)n(-c4ccccc4)c(=O)n3[C@H]2[C@H](O)[C@H]2O[C@@H]12 -6.63% [at 11.4 µM]
COc1ccc(CC(=S)N2CCOCC2)cc1OC 0.628%
COc1ccc2c3c([nH]c2c1)[C@@H]1C[C@@H]2[C@@H](C[C@H](O)[C@H](OC)[C@H]2C(=O)O)CN1CC3 3.02% [at 25.6 µM]
O=C(O)CCCc1ccc2ccccc2c1 0.631% [at 11.4 µM]
Cc1n[nH]c(C)c1S(=O)(=O)N1CCOCC1 13.9%
CC(C)c1ccc2nc3sc(C(=O)N4CCc5ccccc5C4)c(N)c3cc2c1 -13.4%
COc1ccccc1C(=O)O/N=C1/CCCc2c1ccc(OC)c2[N+](=O)[O-] 3.73%
CC(C)(CCc1nc2ccccc2[nH]1)C(=O)O -1.31% [at 11.4 µM]
CCOC(=O)c1c(C)[nH]c(C(=O)OCC(=O)NC2CCS(=O)(=O)C2)c1C (configuration not stated) 2.53%
O=c1c(-c2cc(F)cc(F)c2)nc2cncnc2n1Cc1ccccc1Cl -8.97%

AC50, 12.6 µM (active) and inactive:
O[C@H](CN1CCN(c2cccc(Cl)c2)CC1)C(c1ccccc1)c1ccccc1

AC50, active:
COc1ccc(Cl)cc1N=Nc1ncc[nH]1 2.51 µM
C=CCn1c(SCC(=O)N2CCc3ccccc3C2)nc2ccccc2c1=O 15.8 µM
O=C1CCCC2=C1C(c1ccc(Cl)cc1)C1C(=O)c3ccccc3C1=N2 (configuration not stated) 25.1 µM
COc1c(Cl)cc(Cl)cc1CNCCNCC(C)O (configuration not stated) 1.78 µM
CN(C)C(=O)c1ccc(-c2ccc3ncnc(Nc4ccc(F)cc4)c3c2)cc1 10 µM
CCc1cccc(N(C)C(N)=Nc2cccc3ccccc23)c1 0.2 µM
COc1ccc(C(=O)N2CCC3(CCCN(Cc4ccccc4)C3)CC2)cc1 7.94 µM
Cc1cccc(CNc2cc(-c3ccoc3)ncn2)c1 25.1 µM
c1ccc(N2CCN(CCCOc3ccc4c(c3)OCO4)CC2)cc1 0.126 µM
CC(=O)OC[C@@H]1O[C@@H](O/N=C2/C[C@@H](O)[C@@H](O)[C@@H]3[C@@H]4C(=O)N(Cc5ccccc5)C(=O)[C@H]4CC[C@H]23)[C@H](OC(C)=O)[C@H](OC(C)=O)[C@@H]1OC(C)=O 3.16 µM
O=C(c1csnn1)N1CCC2(CC1)CN(Cc1cc(C(F)(F)F)cc(C(F)(F)F)c1)C2 12.6 µM
COc1ccc(NC(=S)N(CCc2nc3cc(C)c(C)cc3[nH]2)Cc2cccnc2)cc1 11.2 µM
O=C1CC(c2cccs2)c2cc3c(cc2N1)OCO3 (configuration not stated) 8.91 µM
COc1cc(N)c(Cl)cc1C(=O)CCC1CCN(CCNS(C)(=O)=O)CC1 12.6 µM
CCCCc1ccc(NC(=S)NCc2cccs2)cc1 4.47 µM
c1ccc(CNc2ncncc2-c2ccoc2)cc1 20 µM
CC(C)Oc1ccc(CSC(=N)N)cc1 14.1 µM
CC(=O)OC[C@H]1O[C@@H](O/N=C\[C@@H](C)[C@H](OCc2ccccc2)C(C)C)[C@H](OC(C)=O)[C@@H](OC(C)=O)[C@H]1OC(C)=O 3.98 µM
COc1ccc2[nH]cc(CCNc3ccnc(-c4ccccc4C)n3)c2c1 2.51 µM
CCCCN(C)Cc1c(C)[nH]c2ccc(Cl)cc2c1=O 3.16 µM
COc1ccccc1CNc1cc(-c2ccccc2OC)ncn1 20 µM

AC50, inactive:
CCCCCCCCOC1OC(CO)C(O)C(O)C1NC(C)=O (configuration not stated)
